Assay outcomes from PubChem BioAssay.
Rab2A wt mod: changes GTP binding to wildtype dog Rab2A, up or down | GTP binding activity, % at 10 µM | P61105 | GST-Rab2 wt beads, Bodipy-GTP binding, flow cytometry | actives 0.19% (n = 190,000);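 active = GTP binding activity at least 20 points away from 100%, either lowered or raised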
Rab7 wt GTP bind: alters GTP binding to wildtype dog Rab7. actives 0.055% (n = 190,000). GST-Rab7 beads, fluorescent GTP binding, flow cytometry; actives lie on both sides; untreated = 100%, excess cold GTP = 0%. AID 758. GTP binding activity (percent of control), % at 10 µM;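 active = fluorescent GTP binding to Rab7 beads changed by at least 20 points from the 100% baseline, either direction, mostly lower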;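 also: median green fluorescence of bound Bodipy-FL-GTP per Rab7 bead population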
Cdc42 wt GTP: human Cdc42 wildtype GTP binding change, either direction; P60953; GST-Cdc42 beads, Bodipy-GTP binding, flow cytometry; actives lie on both sides; percent activity (GTP binding), % at 10 µM; actives 0.2% (n = 190,000); AID 761;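 active = percent activity GTP binding at least 20 points away from the 100% baseline, either down as inhibitor or up as activator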;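 also: median bead fluorescence of bound Bodipy-FL-GTP at 100 nM; below 100% means less GTP binding so inhibitor and above means activator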
Target sequence (P60953 whole entry, looked up): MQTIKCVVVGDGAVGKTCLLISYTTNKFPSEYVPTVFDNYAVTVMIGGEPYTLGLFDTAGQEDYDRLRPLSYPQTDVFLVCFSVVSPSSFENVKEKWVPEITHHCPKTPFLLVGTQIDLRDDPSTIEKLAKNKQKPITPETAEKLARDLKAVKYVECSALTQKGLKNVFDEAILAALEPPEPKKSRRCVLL
Rac1 mut GTP: alters GTP binding to activated mutant human Rac1 | GST-Rac1 activated beads, fluorescent GTP binding, flow cytometry; actives lie on both sides; 100% means binding = to untreated wells | percent activity (GTP binding), % at 10 µM | actives 0.11% (n = 190,000);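 active = GTP binding at least 20 percentage points away from the 100% baseline, in either direction, so actives lie on both sides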
HRas wt GTP bind: changes GTP binding to wildtype human HRas. GTP binding activity, % at 10 µM. GST-Ras wt beads, Bodipy-FL-GTP binding, flow cytometry; actives lie on both sides. actives 0.14% (n = 190,000). AID 759;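 active = GTP binding activity at least 20% away from the 100% baseline, either lowered as inhibitor or raised as activator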
Target sequence (P01112 whole entry, looked up): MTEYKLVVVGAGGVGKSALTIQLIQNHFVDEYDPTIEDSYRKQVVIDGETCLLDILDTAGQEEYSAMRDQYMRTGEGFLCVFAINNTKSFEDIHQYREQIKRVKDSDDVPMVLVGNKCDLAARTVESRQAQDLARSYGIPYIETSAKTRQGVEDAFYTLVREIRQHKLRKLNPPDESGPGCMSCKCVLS
Rac1 wt GTP bind: human Rac1 wildtype GTP binding, inhibitors and activators. GST-Rac1 beads, fluorescent GTP binding, flow cytometry; actives lie on both sides; 0 = cold GTP competed, 100 = untreated. GTP binding activity (% of control), % at 10 µM. P63000. actives 0.27% (n = 190,000);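 active = GTP binding activity at least 20 points away from the 100% control level, either lower or higher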
Each line names hits and unclear results; the compound was inactive in the other large screens; [ ] = remark or other dose. An excerpt weighted towards active compounds, which were near 0.37% of everything screened.

Cn1cc(C(=O)N2CCc3ccccc3C2)c(=O)c2cc(S(=O)(=O)N3CCCCC3)ccc21	Rac1 wt GTP bind 121[activator]
Cc1cc(C)n2nc(SCCOc3ccccc3F)nc2n1	Rab2A wt mod 71, Cdc42 wt GTP 66, HRas wt GTP bind 71, Rac1 wt GTP bind 74
CC(C)CCn1c(CN2CCN(Cc3ccccc3)CC2)nc2c1c(=O)n(C)c(=O)n2C	Rab2A wt mod 123[activator], Cdc42 wt GTP 156[activator], Rac1 mut GTP 120[activator], Rac1 wt GTP bind 159[activator]
COCCNC(=O)c1cc(C(=O)CC(C)C)c[nH]1	none
COc1ccc(-c2c(C)[nH]n3c(=O)c(Cc4ccccc4)c(C)nc23)cc1	Rab2A wt mod 77.0
CSc1nc(=O)n2cc(C)ccc2n1	none
c1ccc(CN(Cc2ccccc2)c2nn[nH]n2)cc1	none
CSc1nc2ccc(NC(=O)c3cc4ccccc4o3)cc2s1	none
O=c1c2ccccc2nc2c3ccccc3c(NCCO)nn12	Rab2A wt mod 62, Cdc42 wt GTP 58, Rac1 mut GTP 78, HRas wt GTP bind 62, Rac1 wt GTP bind 63
COC(=O)c1c(N2C(=O)[C@H]3[C@@H](C2=O)[C@]2(C(=O)Nc4c2ccc(C)c4C)N2CCC[C@@H]32)sc(C)c1C	Rab2A wt mod 129.0[activator], Rab7 wt GTP bind 131.0[activator], HRas wt GTP bind 123.0[activator], Rac1 wt GTP bind 124.0[activator]
OCC1(CCOc2ccccc2)CCN(C2Cc3ccccc3C2)CC1	none
COC(=O)c1c(N2C(=O)[C@H]3[C@@H](C2=O)[C@]2(C(=O)Nc4c(C)cc(C)cc42)N2CCC[C@@H]32)sc(C)c1C	Rab2A wt mod 126.0[activator], Rab7 wt GTP bind 121.0[activator], HRas wt GTP bind 120.0[activator]
CN1C(=O)/C(=C2\SC(=S)N(CC3CCCO3)C2=O)c2ccccc21 (configuration not stated)	none
COc1cc(SC#N)ccc1N=Cc1c(C)[nH]n(-c2ccc(C)c(C)c2)c1=O	Rab2A wt mod 79, Rac1 wt GTP bind 78
COc1ccc(S(=O)(=O)n2oc(=O)cc2-c2ccccc2)cc1	Rab2A wt mod 79, Cdc42 wt GTP 79
Cc1nc(NCc2ccccn2)c2ccccc2n1	none
COc1cc(C(=O)NCCc2ccc(S(=O)(=O)N3CCCC3)cc2)cc(OC)c1OC	none
COc1ccccc1NC(=O)COC(=O)c1ccccc1C(=O)N1CCN(c2ccccc2)CC1	none
O=C(C#Cc1ccccc1)c1ccc([N+](=O)[O-])cc1	Rac1 mut GTP 77
Cc1cccc(NCC(O)Cn2cnc3c2c(=O)n(C)c(=O)n3C)c1 (configuration not stated)	none
CN(/N=C/c1ccco1)C1=NS(=O)(=O)c2ccccc21	Rab2A wt mod 73, Cdc42 wt GTP 71, HRas wt GTP bind 76, Rac1 wt GTP bind 64
Cc1ccc(C(=O)c2ccccc2C(=O)O)cc1C	Rab2A wt mod 124.0[activator], Cdc42 wt GTP 135.0[activator], Rac1 mut GTP 132.0[activator], HRas wt GTP bind 123.0[activator], Rac1 wt GTP bind 150.0[activator]
Oc1ccc(/C=N/NC(=S)N/N=C/c2ccc(O)cc2)cc1	Rac1 wt GTP bind 71
O=C(NCc1ccccc1Cl)C1CCC(CNc2nc(=S)[nH]c3ccccc23)CC1 (configuration not stated)	Rac1 wt GTP bind 78
S=C(N=Nc1ccccc1)NNc1ccccc1	none
Cn1c(=O)c2c(ncn2CC(O)CNc2cccc(Cl)c2)n(C)c1=O (configuration not stated)	Rac1 wt GTP bind 124.0[activator]
COC(=O)c1c(N2C(=O)[C@H]3[C@@H](C2=O)[C@]2(C(=O)Nc4ccccc42)N2CCC[C@@H]32)sc(C)c1C	none
O=C(CCN1CCCC1Cc1ccccc1)c1ccc2c(c1)OCCO2 (configuration not stated)	Cdc42 wt GTP 76.0
COc1ccc(C2CC(c3ccccc3)=NN2c2ccc(S(N)(=O)=O)cc2)cc1 (configuration not stated)	Cdc42 wt GTP 78.0
CCCCc1ccc(NC(=S)N2CCC(O)CC2)cc1	none
COc1cccc(-n2c([S-])c(C(=O)Nc3ccc(C(F)(F)F)cc3)[n+]3ccccc23)c1	none
COc1ccc(CC2(CO)CCN(S(=O)(=O)c3sccc3C)CC2)cc1	Rab2A wt mod 66, Rab7 wt GTP bind 66, Cdc42 wt GTP 63, Rac1 mut GTP 57, HRas wt GTP bind 61, Rac1 wt GTP bind 58
CN(CC(=O)Nc1cccc([N+](=O)[O-])c1)S(=O)(=O)c1ccccc1	none
Cn1nnnc1SCc1ccc(C(=O)Nc2nccs2)cc1	Rab2A wt mod 72, Cdc42 wt GTP 75, HRas wt GTP bind 73, Rac1 wt GTP bind 71
CCCc1cc(=O)[nH]c(SCc2ccccc2)n1	none
O=C1/C(=C\c2ccc(-c3ccccc3Cl)o2)SC(=S)N1CC1CCCO1 (configuration not stated)	Rab2A wt mod 62, Rab7 wt GTP bind 68, Cdc42 wt GTP 63, Rac1 mut GTP 59, HRas wt GTP bind 55, Rac1 wt GTP bind 59
Cc1ccc(C(=O)c2ccccc2C(=O)O)c(O)c1	none
CC1CN(Cc2nnc(-c3ccccc3)o2)CC(C)O1 (configuration not stated)	none
OC(CNCCC1C=Nc2ccccc21)Cn1c2ccc(Cl)cc2c2cc(Cl)ccc21 (configuration not stated)	Rac1 wt GTP bind 144[activator]
N#C/C(=C\c1ccco1)c1nc2ccccc2s1	none
O=S(=O)(Cc1ccccc1)N1CCc2ccccc21	Rab2A wt mod 37.0
C=CCc1cccc(CNc2c(C)cc(C)cc2C)c1O	none
CSc1ccccc1NC(=O)CN(C)CC(=O)Nc1ccccc1C(F)(F)F	none
COc1ccc(CC2(CO)CCN(S(=O)(=O)c3c(C)nn(C)c3Cl)CC2)cc1	none
O=C(Nc1ccc(S(=O)(=O)N2CCCC2)cc1)c1cccs1	none
CCN(CC)S(=O)(=O)c1ccc2oc(C(=O)N3CCCCCC3)c(C)c2c1	none
Cc1cc(C)n(CC(O)Cn2c3ccc(Cl)cc3c3cc(Cl)ccc32)c(=O)n1 (configuration not stated)	none
CC(SC(=S)N(C)Cc1cccs1)C(=O)O (configuration not stated)	Rab2A wt mod 140[activator], Rab7 wt GTP bind 136[activator], Cdc42 wt GTP 168[activator], Rac1 mut GTP 144[activator], HRas wt GTP bind 140[activator], Rac1 wt GTP bind 196[activator]
